Measurements taken from PubChem BioAssay (NCATS).
“And” between values parts separate entries of the source, which are not always exact repeats. Equal values may be shown once. Records with an inconclusive call do not appear. A call without a number means that no potency is given here. Unmarked numbers belong to inactive results. The source made the active and inactive calls. Unless noted, calls come from the whole dose curve; as a rule, active = well fitted curve in either direction with a large enough effect (not every such curve was filed as active); inconclusive = small, poorly fitted or top-dose-only effect, or another doubt; inactive = flat fitted curve, though single readings scatter.

tested on: not listed separately; test: AP1 Signaling Pathway (AID 357); conditions: ME-180 AP-1-bla reporter, EGF-induced, beta-lactamase ratio, 5 h; series mostly up to 17.2 µM
Outline: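 ME-180 cells with beta-lactamase reporter under AP-1 response element, stimulated with EC50 EGF; compounds tested in titration series, 5 h at 37 °C. CCF4 substrate added 2.5 h at room temperature; 460/530 nm emission ratio gave %activity and AC50.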

**Q.** Which outcome does the source give for CC(=O)CCCCn1c(=O)c2c(ncn2C)n(C)c1=O here?
**A.** inactive

**Q.** For COc1ccc(-c2coc3cc(O)cc(O)c3c2=O)cc1, which outcome is on record?
**A.** inactive

**Q.** With CC[C@]1(O)C[C@@H]2CN(CCc3c([nH]c4ccccc34)[C@@](C(=O)OC)(c3cc4c(cc3OC)N(C)[C@H]3[C@@](O)(C(=O)OC)[C@H](OC(C)=O)[C@]5(CC)C=CCN6CC[C@]43[C@@H]65)C2)C1 as the compound, how does the outcome read?
**A.** inactive

**Q.** With COCCCCC(=NOCCN)c1ccc(C(F)(F)F)cc1 as the compound, how does the outcome read?
**A.** inactive

**Q.** With O=C1NC(=O)C(c2ccccc2)(c2ccccc2)N1 as the compound, how does the outcome read?
**A.** inactive

**Q.** For O=C(O)c1cc(O)c2c(c1)C(=O)c1cccc(O)c1C2=O, which outcome is on record?
**A.** inactive

**Q.** With CC(=O)c1ccc(S(=O)(=O)NC(=O)NC2CCCCC2)cc1 as the compound, how does the outcome read?
**A.** inactive

**Q.** For CCCCC1C(=O)N(c2ccccc2)N(c2ccccc2)C1=O, which outcome is on record?
**A.** inactive

**Q.** With CCN(CC)C(=O)c1ccc(O)c(OC)c1 as the compound, how does the outcome read?
**A.** inactive

**Q.** Which outcome does the source give for NCCS here?
**A.** inactive

**Q.** Which outcome does the source give for CCCNC(=O)NS(=O)(=O)c1ccc(Cl)cc1 here?
**A.** inactive

**Q.** For CCN1CCC[C@H]1CNC(=O)c1cc(S(N)(=O)=O)ccc1OC, which outcome is on record?
**A.** inactive

**Q.** For O=C(O)c1cc(-c2ccccc2)nc2ccccc12, which outcome is on record?
**A.** inactive

**Q.** For CCN(CC)CCOC(=O)c1ccc(N)cc1, which outcome is on record?
**A.** inactive

**Q.** With C[N+](C)(C)CCCCCC[N+](C)(C)C as the compound, how does the outcome read?
**A.** inactive

**Q.** For O=C1NCC2(CCN(CCc3ccccc3)CC2)O1, which outcome is on record?
**A.** inactive

**Q.** With C[N+](C)(C)CC(=O)O as the compound, how does the outcome read?
**A.** inactive

**Q.** For Clc1ccc(Cn2c(CN3CCCC3)nc3ccccc32)cc1, which outcome is on record?
**A.** inactive

**Q.** Which outcome does the source give for CC/C(=C(\c1ccccc1)c1ccc(OCCN(C)C)cc1)c1ccccc1 here?
**A.** inactive

**Q.** For c1cc(-c2sc(-c3ccncc3)c(-c3ccncc3)c2-c2ccncc2)ccn1, which outcome is on record?
**A.** inactive

**Q.** For O=C(O)CCc1nc(-c2ccccc2)c(-c2ccccc2)o1, which outcome is on record?
**A.** inactive

**Q.** For CC(C)OC(=O)C(C)(C)Oc1ccc(C(=O)c2ccc(Cl)cc2)cc1, which outcome is on record?
**A.** inactive

**Q.** For COc1ccccc1N1CCN(CCCNc2cc(=O)n(C)c(=O)n2C)CC1, which outcome is on record?
**A.** inactive

**Q.** With O=c1c(-c2ccc(O)cc2)coc2cc(O)ccc12 as the compound, how does the outcome read?
**A.** inactive

**Q.** Which outcome does the source give for C[C@@H](O)[C@H]1C(=O)N2C(C(=O)O)=C(S[C@@H]3CN[C@H](C(=O)N(C)C)C3)[C@H](C)[C@H]12 here?
**A.** inactive

biological target: Cytochrome P450 1A2 (Homo sapiens) (UniProt P05177); test: p450-cyp1a2 (AID 410; calls by dose curve; note: potency is the fitted concentration of half-maximal effect); conditions: recombinant CYP1A2, luciferin-ME demethylation, luminescence; series mostly up to 57 µM
Sequence (P05177 whole entry, looked up): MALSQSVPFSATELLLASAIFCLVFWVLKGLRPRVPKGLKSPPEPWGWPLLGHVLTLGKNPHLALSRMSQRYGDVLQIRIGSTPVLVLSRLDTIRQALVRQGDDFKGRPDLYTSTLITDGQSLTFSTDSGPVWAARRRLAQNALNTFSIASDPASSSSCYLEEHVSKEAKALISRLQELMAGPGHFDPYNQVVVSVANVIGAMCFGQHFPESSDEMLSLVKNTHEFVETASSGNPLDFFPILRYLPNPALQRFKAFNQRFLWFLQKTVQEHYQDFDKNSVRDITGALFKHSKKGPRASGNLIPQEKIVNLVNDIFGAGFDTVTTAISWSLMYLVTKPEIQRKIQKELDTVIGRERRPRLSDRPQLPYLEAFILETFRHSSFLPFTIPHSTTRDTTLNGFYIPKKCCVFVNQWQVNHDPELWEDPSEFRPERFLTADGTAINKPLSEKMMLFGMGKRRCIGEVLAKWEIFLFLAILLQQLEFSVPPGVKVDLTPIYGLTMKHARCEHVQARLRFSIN
Outline: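 20nM CYP1A2, 100uM Luciferin-ME (=Km), 100mM KPO4; cpd 10 min RT; +NADPH regen, 60 min RT; stop/detect 20 min; luminescence. Normalized to furafylline 57 uM = full inhibition.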

**Q.** Which Potency does the source give for CC(=O)CCCCn1c(=O)c2c(ncn2C)n(C)c1=O here?
**A.** 31.6 µM (active) and 12.6 µM (active)

**Q.** For COc1ccc(-c2coc3cc(O)cc(O)c3c2=O)cc1, which Potency is on record?
**A.** 3.98 µM (active)

**Q.** With COCCCCC(=NOCCN)c1ccc(C(F)(F)F)cc1 as the compound, how does the Potency read?
**A.** 158 nM (active) and 39.8 nM (active) and 15.8 nM (active)

**Q.** For O=C1NC(=O)C(c2ccccc2)(c2ccccc2)N1, which Potency is on record?
**A.** inactive

**Q.** For CC(=O)c1ccc(S(=O)(=O)NC(=O)NC2CCCCC2)cc1, which Potency is on record?
**A.** inactive

**Q.** Which Potency does the source give for CCCCC1C(=O)N(c2ccccc2)N(c2ccccc2)C1=O here?
**A.** inactive

**Q.** For CCN(CC)C(=O)c1ccc(O)c(OC)c1, which Potency is on record?
**A.** 12.6 µM (active)

**Q.** With NCCS as the compound, how does the Potency read?
**A.** inactive

**Q.** With CCCNC(=O)NS(=O)(=O)c1ccc(Cl)cc1 as the compound, how does the Potency read?
**A.** inactive

**Q.** Which Potency does the source give for CCN1CCC[C@H]1CNC(=O)c1cc(S(N)(=O)=O)ccc1OC here?
**A.** inactive

**Q.** Which Potency does the source give for CCN(CC)CCOC(=O)c1ccc(N)cc1 here?
**A.** inactive

**Q.** For C[N+](C)(C)CCCCCC[N+](C)(C)C, which Potency is on record?
**A.** inactive

**Q.** With O=C1NCC2(CCN(CCc3ccccc3)CC2)O1 as the compound, how does the Potency read?
**A.** inactive

**Q.** With C[N+](C)(C)CC(=O)O as the compound, how does the Potency read?
**A.** inactive

**Q.** With Clc1ccc(Cn2c(CN3CCCC3)nc3ccccc32)cc1 as the compound, how does the Potency read?
**A.** 10 µM (active) and 3.98 µM (active)

**Q.** Which Potency does the source give for c1cc(-c2sc(-c3ccncc3)c(-c3ccncc3)c2-c2ccncc2)ccn1 here?
**A.** 3.16 µM (active)

**Q.** Which Potency does the source give for CC(C)OC(=O)C(C)(C)Oc1ccc(C(=O)c2ccc(Cl)cc2)cc1 here?
**A.** 12.6 µM (active) and 5.01 µM (active)

**Q.** For COc1ccccc1N1CCN(CCCNc2cc(=O)n(C)c(=O)n2C)CC1, which Potency is on record?
**A.** inactive

**Q.** Which Potency does the source give for O=c1c(-c2ccc(O)cc2)coc2cc(O)ccc12 here?
**A.** 15.8 µM (active)

**Q.** For C[C@@H](O)[C@H]1C(=O)N2C(C(=O)O)=C(S[C@@H]3CN[C@H](C(=O)N(C)C)C3)[C@H](C)[C@H]12, which Potency is on record?
**A.** inactive

tested on: not listed separately; test: Cell Viability - BJ (AID 421; calls by dose curve;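 note: potency is the fitted concentration of half-maximal effect; cells exposed to compound for 40 hours at 37 °C before readout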); conditions: BJ fibroblast viability, qHTS
Outline: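 Cytotoxicity in human BJ foreskin fibroblasts is scored as loss of cellular ATP after a 40-hour exposure, measured by luciferase luminescence. Controls are DMSO and 100 uM tamoxifen.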

**Q.** For O=C1NC(=O)C(c2ccccc2)(c2ccccc2)N1, which Potency is on record?
**A.** > 92 µM

**Q.** With O=C(O)c1cc(O)c2c(c1)C(=O)c1cccc(O)c1C2=O as the compound, how does the Potency read?
**A.** > 92 µM

**Q.** For CC(=O)c1ccc(S(=O)(=O)NC(=O)NC2CCCCC2)cc1, which Potency is on record?
**A.** > 92 µM

**Q.** With CCCCC1C(=O)N(c2ccccc2)N(c2ccccc2)C1=O as the compound, how does the Potency read?
**A.** > 92 µM

**Q.** Which Potency does the source give for CCCNC(=O)NS(=O)(=O)c1ccc(Cl)cc1 here?
**A.** > 92 µM

**Q.** For O=c1c(-c2ccc(O)cc2)coc2cc(O)ccc12, which Potency is on record?
**A.** > 92 µM

tested on: not listed separately; test: Cell Viability - Jurkat (AID 426;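 active = dose-dependent loss of cell ATP signal giving a full or clear fitted curve, ranked by lower potency value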;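 note: potency is the fitted concentration of half-maximal effect; cells exposed to compound for 40 hours at 37 °C before ATP read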); conditions: qHTS
Outline: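 Luminescent ATP read-out (CellTiter-Glo, 20 min at room temperature) after 40 hr compound exposure at 37 °C of Jurkat E6-1 cells, 5000/well. Decreased ATP taken as cytotoxicity; AC50 from standard Hill equation.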

**Q.** With O=C1NC(=O)C(c2ccccc2)(c2ccccc2)N1 as the compound, how does the Potency read?
**A.** > 92 µM

**Q.** With CC(=O)c1ccc(S(=O)(=O)NC(=O)NC2CCCCC2)cc1 as the compound, how does the Potency read?
**A.** > 92 µM

**Q.** With CCCNC(=O)NS(=O)(=O)c1ccc(Cl)cc1 as the compound, how does the Potency read?
**A.** > 92 µM

**Q.** Which Potency does the source give for CC/C(=C(\c1ccccc1)c1ccc(OCCN(C)C)cc1)c1ccccc1 here?
**A.** 31.5 µM (active)

**Q.** Which Potency does the source give for O=c1c(-c2ccc(O)cc2)coc2cc(O)ccc12 here?
**A.** > 92 µM
